# Source: PubChem BioAssay (NCATS)
# Inconclusive results are not listed. Activity calls are given as the source filed them. Unless noted, the call rests on the fitted dose curve; in most records, active means well fitted curve in the direction sought with a large enough effect; inconclusive means small, poorly fitted or top-dose-only effect, or another doubt; inactive means no such curve, though single readings can be large; an effect the other way counts as inactive or inconclusive.
# Experiments:
# [1] = Quantitative High-Throughput drug screen in 47 multiple myeloma cell lines against the NCATS MIPE library collection: OCIMY5_PLB cell viability assay (AID 1918988); further: potency means the concentration at half of the fitted maximal effect; nearly all actives have a fitted effect of over 65% in size
# Summary of the method: (§1)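 Readout: median RLU from CellTiter-Glo after 5 min at room temperature. Preceding step was 48 h drug treatment of 500 cells/well at 37 °C, 5% CO2, with DMSO-only and media-only control wells.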
# [2] = Quantitative High-Throughput drug screen in 47 multiple myeloma cell lines against the NCATS MIPE library collection: U266_ATCC cell viability assay (AID 1919864); further: nearly all actives have a fitted effect of over 35% in size; further: potency means the concentration at half of the fitted maximal effect
# Summary of the method: as §1
# [3] = Quantitative High-Throughput drug screen in 47 multiple myeloma cell lines against the NCATS MIPE library collection: XG6_PLB cell viability assay (AID 1919865); further: nearly all actives have a fitted effect of over 40% in size; further: potency means the concentration at half of the fitted maximal effect
# Summary of the method: as §1
# [4] = Quantitative High-Throughput drug screen in 47 multiple myeloma cell lines against the NCATS MIPE library collection: XG1_PLB cell viability assay (AID 1919866); further: nearly all actives have a fitted effect of over 35% in size; further: potency means the concentration at half of the fitted maximal effect
# Summary of the method: as §1
# [5] = Quantitative High-Throughput drug screen in 47 multiple myeloma cell lines against the NCATS MIPE library collection: VP6_DJ cell viability assay (AID 1919867); further: nearly all actives have a fitted effect of over 40% in size; further: potency means the concentration at half of the fitted maximal effect
# Summary of the method: as §1
# [6] = Quantitative High-Throughput drug screen in 47 multiple myeloma cell lines against the NCATS MIPE library collection: RPMI8226_ATCC cell viability assay (AID 1919871); further: nearly all actives have a fitted effect of over 30% in size; further: potency means the concentration at half of the fitted maximal effect
# Summary of the method: as §1
# [7] = Quantitative High-Throughput drug screen in 47 multiple myeloma cell lines against the NCATS MIPE library collection: OPM2_DSMZ cell viability assay (AID 1919872); further: nearly all actives have a fitted effect of over 30% in size; further: potency means the concentration at half of the fitted maximal effect
# Summary of the method: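 We plated 500 myeloma cells per well, pinned in MIPE 4.0 compounds, and incubated for 48 hours at 37C. ATP was then quantified with CellTiter-Glo, with DMSO and media-only wells defining 100% and 0%.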
# [8] = Quantitative High-Throughput drug screen in 47 multiple myeloma cell lines against the NCATS MIPE library collection: KMS11_JCRBsus cell viability assay (AID 1919873); further: nearly all actives have a fitted effect of over 50% in size; further: potency means the concentration at half of the fitted maximal effect
# Summary of the method: as §1
# [9] = Quantitative High-Throughput drug screen in 47 multiple myeloma cell lines against the NCATS MIPE library collection: KMS28BM_JCRB cell viability assay (AID 1919874); further: nearly all actives have a fitted effect of over 35% in size; further: potency means the concentration at half of the fitted maximal effect
# Summary of the method: as §1
# [10] = qHTS drug screen for cell cycle checkpoint inhibitors in PARPi-resistant BRCA-mutant ovarian cancer cell lines. (AID 1963452; calls by dose curve); settings: PEO1/OlaR viability, CellTiter-Glo luminescence, 96 h, stronger effect = lower value
# Summary of the method: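 PEO1, PEO4 and PEO1/OlaR ovarian cancer cells, 600 per well, exposed 96 h at 37C to a dilution series. Viability read by CellTiter-Glo luminescence, normalized to DMSO and empty wells; activity summarized as Z-AUC.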
# [11] = Quantitative High-Throughput drug screen in 47 multiple myeloma cell lines against the NCATS MIPE library collection: OPM1_PLB cell viability assay (AID 1918989); further: nearly all actives have a fitted effect of over 40% in size; further: potency means the concentration at half of the fitted maximal effect
# Summary of the method: as §1
# [12] = Quantitative High-Throughput drug screen in 47 multiple myeloma cell lines against the NCATS MIPE library collection: SKMM1_PLB cell viability assay (AID 1919863); settings: SKMM1 myeloma viability, CellTiter-Glo ATP, 48 h; viability: stronger effect = lower value; further: nearly all actives have a fitted effect of over 35% in size
# Summary of the method: as §1
# [13] = Quantitative High-Throughput drug screen in 47 multiple myeloma cell lines against the NCATS MIPE library collection: UTMC2_PLB cell viability assay (AID 1919868); settings: CellTiter-Glo ATP luminescence, 48 h; viability (% of DMSO control): at 45.8 µM (top of the series); further: nearly all actives have a fitted effect of over 55% in size
# Summary of the method: as §1
# [14] = qHTS for identification of novel therapeutic agents for treatment of microphthalmiaassociated transcription factor (MiT) renal cell carcinoma (RCC) (AID 1963991); settings: CellTiter-Glo, 48 h, stronger effect = lower value
# Summary of the method: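 Three TFE3-fusion RCC cell lines (UOK109, UOK124, UOK145), 500 cells/well, were exposed to the 1912-compound MIPE 4.0 library for 48 hours at 37 C. Viability was read by CellTiter-Glo luminescence, normalised to DMSO (100%) and empty wells (0%), with 11-concentration curve fits.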
# 3D7 = assay: qHTS profiling for inhibitors of Plasmodium falciparum proliferation (AID 504749); further: nearly all actives have a fitted effect of over 60% in size; further: potency means the concentration at half of the fitted maximal effect;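 on activity, negative = inhibition: 0% = DMSO vehicle and full inhibition = artemisinin control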; settings: P. falciparum in erythrocytes, SYBR Green DNA, 72 h; series mostly up to 28.7 µM
# Summary of the method: (§2)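 Fluorescence of SYBR Green-bound parasite DNA, read at 485/535 nm, served as the growth measure. Infected erythrocytes were cultured with compound 72 h; artemisinin (0.29 uM) and DMSO wells defined the normalization range.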
# 7G8 = assay: as above; settings: P. falciparum in erythrocytes, SYBR Green DNA, 72 h; series mostly up to 28.7 µM
# Summary of the method: as §2
# [15] = Quantitative High-Throughput drug screen in 47 multiple myeloma cell lines against the NCATS MIPE library collection: PE2_PLB cell viability assay (AID 1919869); further: nearly all actives have a fitted effect of over 35% in size; further: potency means the concentration at half of the fitted maximal effect
# Summary of the method: as §1
# [16] = Quantitative High-Throughput drug screen in 47 multiple myeloma cell lines against the NCATS MIPE library collection: PCM6_Riken cell viability assay (AID 1919870); further: nearly all actives have a fitted effect of over 30% in size; further: potency means the concentration at half of the fitted maximal effect
# Summary of the method: as §1
# [17] = qHTS profiling for inhibitors of Plasmodium falciparum proliferation (AID 504749); further: potency means the concentration at half of the fitted maximal effect;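 on activity, negative = inhibition: 0% = DMSO vehicle and full inhibition = artemisinin control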; on all read-outs here: nearly all actives have a fitted effect of over 60% in size; settings: P. falciparum in erythrocytes, SYBR Green DNA, 72 h; for activity, negative = inhibition: at 28.7 µM (top of the series)
# Summary of the method: as §2
# [18] = KB-8-5-11 P-gp reporter qHTS against the NCATS DSHEA and TCM libraries (AID 1919977); further: 0% is about no effect
# Summary of the method: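 P-gp-overexpressing KB-8-5-11 cells were screened in colchicine-free medium at 500 cells/well, as a titration series. Cells were exposed for 72 h at 37C. Viability was read by CellTiter-Glo luminescence after 30 min at room temperature.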
# [19] = measured here: PEO1 parental Z-AUC
# [20] = TFE3-RCC UOK109 viability, measured here: UOK109 Z-AUC
# [21] = TFE3-RCC viability, measured here: UOK124 Z-AUC
# [22] = TFE3-RCC viability, measured here: UOK145 Z-AUC
compound,measurement,setting,value
CCNC(=O)CC1N=C(c2ccc(Cl)cc2)c2cc(OC)ccc2-n2c(C)nnc21 (configuration not stated),Potency,[1],6.62 µM (active)
same,Potency,[2],18.7 µM (active)
same,Potency,[3],4.69 µM (active)
same,Potency,[4],5.9 µM (active)
same,Potency,[5],16.6 µM (active)
same,Potency,[6],4.69 µM (active)
same,Potency,[7],16.6 µM (active)
same,Potency,[8],18.7 µM (active)
same,Potency,[9],18.7 µM (active)
same,Z-AUC,[10],0.242 (inactive)
same,Z-AUC,[10]; [19],0.653
same,Z-AUC,[10]; measured here: PEO4 Z-AUC,0.806
CC(=O)OCC1=C(C(=O)O)N2C(=O)[C@@H](N)[C@@H]2SC1,Potency,[11],inactive
same,viability,[12],121% (inactive)
same,Potency,[2],inactive
same,Potency,[4],inactive
same,Potency,[5],inactive
same,Potency,[13],inactive
same,Potency,[7],inactive
same,Potency,[8],inactive
same,Potency,[9],inactive
same,z-score,[14]; [20],-1.76
same,z-score,[14]; [21],0.735
same,z-score,[14]; [22],1.3
same,Potency,3D7,inactive
same,Potency,7G8,inactive
Clc1ccccc1C(c1ccccc1)(c1ccccc1)n1cccn1,Potency,[11],inactive
same,Potency,[2],10.5 µM (active)
same,Potency,[3],inactive
same,Potency,[4],inactive
same,Potency,[15],inactive
same,Potency,[6],20.9 µM (active)
same,Z-AUC,[10],0.364 (inactive)
same,Z-AUC,[10]; [19],0.863
same,Z-AUC,[10]; measured here: PEO4 Z-AUC,1.14
same,z-score,[14]; [20],-0.446
same,z-score,[14]; [21],0.841
same,z-score,[14]; [22],-1.28
CCC(=O)OC1CCC2C3CCC4=CC(=O)CC[C@@]4(C)C3CC[C@]12C (some centres not stated),Potency,[11],inactive
same,Potency,[4],inactive
same,Potency,[16],inactive
same,Potency,[7],inactive
same,Potency,[8],inactive
same,Potency,[9],inactive
same,z-score,[14]; [20],0.231
same,z-score,[14]; [21],0.282
same,z-score,[14]; [22],-0.0668
CC(C)(C)c1cc(C=C(C#N)C#N)cc(Br)c1O,Potency,[11],9.35 µM (active)
same,Potency,[2],26.4 µM (active)
same,Potency,[4],11.8 µM (active)
same,Potency,[5],11.8 µM (active)
same,Potency,[15],5.26 µM (active)
same,Potency,[16],18.7 µM (active)
same,Z-AUC,[10],1.28 (inactive)
same,Z-AUC,[10]; [19],1.11
same,Z-AUC,[10]; measured here: PEO4 Z-AUC,0.988
O=[N+]([O-])c1ncc[nH]1,Potency,[1],29.6 µM (active)
same,Potency,[2],inactive
same,Potency,[13],inactive
same,Potency,[15],inactive
same,Potency,[6],inactive
same,Potency,[7],inactive
Cc1cc(O)ccc1Cl,"activity, negative = inhibition",[17]; parasite line A,4.69% (inactive)
same,"activity, negative = inhibition",[17]; parasite line B,-0.29% (inactive)
same,Potency,3D7,inactive
CC(C)[C@]12O[C@H]1[C@@H]1O[C@]13[C@]1(O[C@H]1C[C@H]1C4=C(CC[C@@]13C)C(=O)OC4)[C@@H]2O,Z-AUC,[10],-2.76 (inactive)
same,Z-AUC,[10]; [19],-2.59
same,Z-AUC,[10]; measured here: PEO4 Z-AUC,-3.67
CCCN1CCC[C@H](c2cccc(O)c2)C1,"activity, negative = inhibition",[17]; parasite line A,8.52% (inactive)
same,"activity, negative = inhibition",[17]; parasite line B,-0.779% (inactive)
same,Potency,3D7,inactive
Cc1ccc(Cl)c(O)c1,"activity, negative = inhibition",[17]; parasite line A,9.64% (inactive)
same,"activity, negative = inhibition",[17]; parasite line B,15% (inactive)
same,Potency,3D7,inactive
same,Potency,7G8,inactive
C1CCC(NC2CCCCC2)CC1,"activity, negative = inhibition",[17]; parasite line A,7.71% (inactive)
same,"activity, negative = inhibition",[17]; parasite line B,9.08% (inactive)
same,Potency,3D7,inactive
same,Potency,7G8,inactive
C[C@](O)(COc1ccc(C#N)cc1)C(=O)Nc1ccc(C#N)c(C(F)(F)F)c1,Potency,[2],inactive
same,Potency,[7],inactive
same,Z-AUC,[10],0.66 (inactive)
same,Z-AUC,[10]; [19],0.716
same,Z-AUC,[10]; measured here: PEO4 Z-AUC,0.592
CC(C)NC(C)Cc1ccc(I)cc1 (configuration not stated),"activity, negative = inhibition",[17]; parasite line A,11.4% (inactive)
same,"activity, negative = inhibition",[17]; parasite line B,-12.4% (inactive)
same,Potency,3D7,inactive
same,Potency,7G8,10 µM (active)
O=[N+]([O-])c1ccc([As](=O)(O)O)cc1,Potency,[17]; parasite line A,6.31 µM (active)
same,Potency,[17]; parasite line B,6.31 µM (active)
same,Potency,3D7,10 µM (active)
same,Potency,7G8,3.55 µM (active)
CC1=C(C/C=C(\C)CCC[C@H](C)CCC[C@H](C)CCCC(C)C)C(=O)c2ccccc2C1=O,outcome,[18],inactive
CN1C2CCC1CC(OC(=O)c1cc(Cl)cc(Cl)c1)C2 (configuration not stated),"activity, negative = inhibition",[17]; parasite line A,-1.17% (inactive)
same,"activity, negative = inhibition",[17]; parasite line B,5.18% (inactive)
same,Potency,3D7,inactive
same,Potency,7G8,6.31 µM (active)
NC1=NC(=O)N2CC12 (configuration not stated),Potency,[3],9.35 µM (active)
same,Potency,[4],11.8 µM (active)
same,Potency,[5],14.8 µM (active)
same,Potency,[15],13.2 µM (active)
same,Potency,[16],8.33 µM (active)
same,Potency,[7],inactive
same,Potency,[8],inactive
same,Potency,[9],inactive
same,Z-AUC,[10],-1.19 (inactive)
same,Z-AUC,[10]; [19],-0.747
same,Z-AUC,[10]; measured here: PEO4 Z-AUC,-0.506
same,z-score,[14]; [20],0.952
same,z-score,[14]; [21],1.24
same,z-score,[14]; [22],1.15
same,Potency,7G8,10 µM (active)
C[C@]12CC[C@H]3[C@@H](CCC4=CC(=O)CC[C@@]43C)[C@H]1CC[C@H]2O,viability,[12],133% (inactive)
same,Potency,[3],inactive
same,Potency,[13],inactive
same,Potency,[16],inactive
same,Potency,[6],inactive
same,Potency,[7],inactive
O=C(O)COc1ccccc1,"activity, negative = inhibition",[17]; parasite line A,-0.911% (inactive)
same,"activity, negative = inhibition",[17]; parasite line B,7.97% (inactive)
same,Potency,3D7,inactive
same,Potency,7G8,inactive
C=CCN1CC[C@]23CCCCC2[C@H]1Cc1ccc(O)cc13 (some centres not stated),"activity, negative = inhibition",[17]; parasite line A,18.6% (inactive)
same,"activity, negative = inhibition",[17]; parasite line B,4.44% (inactive)
same,Potency,3D7,inactive
same,Potency,7G8,11.2 µM (active)
c1ccc(C2(c3ccccc3)CC2C2=NCCN2)cc1 (configuration not stated),"activity, negative = inhibition",[17]; parasite line A,-23% (inactive)
same,"activity, negative = inhibition",[17]; parasite line B,-12.8% (inactive)
same,Potency,3D7,inactive
C[C@]12CC[C@H](O)CC1=CC[C@H]1[C@H]3CCC(=O)[C@@]3(C)CC[C@@H]12,viability,[12],106% (inactive)
same,Potency,[13],inactive
same,Potency,[15],inactive
same,Potency,[16],16.6 µM (active)
same,Potency,[7],inactive
same,Potency,[8],23.5 µM (active)
CC(=O)N(C)c1cccc(-c2ccnc3c(C(=O)c4cccs4)cnn23)c1,viability,[12],119% (inactive)
same,Potency,[3],inactive
same,Potency,[4],inactive
same,Potency,[15],inactive
same,Potency,[16],inactive
same,Potency,[7],inactive
same,Potency,[8],18.7 µM (active)
same,Potency,[9],inactive
CCCCc1ccc(C(=O)O)nc1,"activity, negative = inhibition",[17]; parasite line A,0.211% (inactive)
same,"activity, negative = inhibition",[17]; parasite line B,1.46% (inactive)
same,Potency,3D7,inactive
same,Potency,7G8,inactive
